Reference: PubChem BioAssay (EPA / NIEHS)
Where “and” joins values, the source holds several entries; their conditions need not be identical. Identical values can stand only once. Some structures have more than one record in an assay (separate samples or runs), and their calls can disagree. Calls of active or inactive are those of the source. How the source made its calls: active means hit-call score of the fitted dose curve at least 0.9, where 1 is the maximum; inactive means score below 0.9.

Assays:
[1] = read-out: Macrophage colony-stimulating factor (MCSF), CSF1 (gene 1435); test: BSK_CASM3C_MCSF: BioMAP Diversity Plus: CASM3C Assay for Macrophage colony-stimulating factor (MCSF) Biomarker Activity (AID 2283044); details: primary human coronary artery smooth muscle cells; actives raise or lower the signal;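 further: M-CSF protein amount quantified by ELISA after 24 h exposure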
[2] = read-out: Low-density lipoprotein receptor (LDLR), LDLR (gene 3949); test: BSK_CASM3C_LDLR: BioMAP Diversity Plus: CASM3C Assay for Low-density lipoprotein receptor (LDLR) Biomarker Activity (AID 2283045); details: primary human coronary artery smooth muscle cells; actives raise or lower the signal;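 further: LDLR protein level on the cell surface quantified by ELISA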
[3] = read-out: Monocyte Chemoattractant Protein-1 (MCP1), CCL2 (gene 6347); test: BSK_CASM3C_MCP1: BioMAP Diversity Plus: CASM3C Assay for Monocyte Chemoattractant Protein-1 (MCP1) Biomarker Activity (AID 2283046); details: primary human coronary artery smooth muscle cells; actives raise or lower the signal;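 further: MCP-1 level quantified by ELISA 24 h after dosing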
[4] = BSK_CASM3C_Proliferation: Cell Proliferation Assessment in the BioMAP Diversity Plus: CASM3C Assay (AID 2283047); details: primary human coronary artery smooth muscle cells;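 further: sulforhodamine B total protein stain as relative cell number at 560 nm; sub-confluent cells exposed 48 h before staining; fitted both ways against DMSO so gain or loss of cell number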
[5] = read-out: Monokine induced gamma interferon (MIG), CXCL9 (gene 4283); test: BSK_CASM3C_MIG: BioMAP Diversity Plus: CASM3C Assay for Monokine induced gamma interferon (MIG) Biomarker Activity (AID 2283048); details: primary human coronary artery smooth muscle cells; actives raise or lower the signal;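 further: MIG protein level measured by ELISA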
[6] = read-out: serum amyloid A (SAA), SAA1 (gene 6288); test: BSK_CASM3C_SAA: BioMAP Diversity Plus: CASM3C Assay for serum amyloid A (SAA) Biomarker Activity (AID 2283049); details: primary human coronary artery smooth muscle cells; actives raise or lower the signal;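 further: SAA protein level quantified by ELISA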
[7] = BSK_CASM3C_SRB: Viability Assessment in the BioMAP Diversity Plus: CASM3C Assay (AID 2283050); details: primary human coronary artery smooth muscle cells;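 further: total protein by SRB staining as cytotoxicity measure in parallel cultures; cells exposed to compound for 24 h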
[8] = read-out: Thrombomodulin, THBD (gene 7056); test: BSK_CASM3C_Thrombomodulin: BioMAP Diversity Plus: CASM3C Assay for Thrombomodulin Biomarker Activity (AID 2283051); details: primary human coronary artery smooth muscle cells; actives raise or lower the signal;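 further: thrombomodulin protein level measured by ELISA 24 h after dosing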
[9] = read-out: Tissue Factor, F3 (gene 2152); test: BSK_CASM3C_TissueFactor: BioMAP Diversity Plus: CASM3C Assay for Tissue Factor Biomarker Activity (AID 2283052); details: primary human coronary artery smooth muscle cells; actives raise or lower the signal;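 further: cell surface tissue factor protein level read by ELISA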
[10] = read-out: Interferon-gamma inducible Protein 10 (IP10), CXCL10 (gene 3627); test: BSK_hDFCGF_IP10: BioMAP Diversity Plus: hDFCGF Assay for Interferon-gamma inducible Protein 10 (IP10) Biomarker Activity (AID 2283053); details: primary human foreskin fibroblasts; actives raise or lower the signal
How it was run: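 ELISA read-out of IP-10 (CXCL10) from primary human skin fibroblasts, 24 h after compound addition. Gain or loss of signal versus DMSO baseline, bidirectional curve fitting.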

[11] = read-out: Urokinase-type plasminogen activator receptor (uPAR), PLAUR (gene 5329); test: BSK_CASM3C_uPAR: BioMAP Diversity Plus: CASM3C Assay for Urokinase-type plasminogen activator receptor (uPAR) Biomarker Activity (AID 2283054); details: primary human coronary artery smooth muscle cells; actives raise or lower the signal;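 further: cell-surface uPAR protein level quantified by ELISA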
[12] = read-out: Vascular cell adhesion molecule 1 (VCAM1), VCAM1 (gene 7412); test: BSK_CASM3C_VCAM1: BioMAP Diversity Plus: CASM3C Assay for Vascular cell adhesion molecule 1 (VCAM1) Biomarker Activity (AID 2283055); details: primary human coronary artery smooth muscle cells; actives raise or lower the signal;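 further: VCAM-1 protein level quantified by ELISA on the cells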
[13] = read-out: Collagen III, COL3A1 (gene 1281); test: BSK_hDFCGF_CollagenIII: BioMAP Diversity Plus: hDFCGF Assay for Collagen III Biomarker Activity (AID 2283056); details: primary human foreskin fibroblasts; actives raise or lower the signal
How it was run: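 Cells: human foreskin fibroblasts, primary. Dosing followed by 24 h incubation, then ELISA for collagen III. Both increases and decreases scored relative to DMSO.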

[14] = read-out: Epidermal growth factor receptor (EGFR), EGFR (gene 1956); test: BSK_hDFCGF_EGFR: BioMAP Diversity Plus: hDFCGF Assay for Epidermal growth factor receptor (EGFR) Biomarker Activity (AID 2283057); details: primary human foreskin fibroblasts; actives raise or lower the signal
How it was run: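 ELISA readout of EGFR on human dermal fibroblasts (primary foreskin cells), 24 h post-dosing; bidirectional curve fit vs DMSO baseline, gain or loss of signal scored.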

[15] = read-out: Interleukin-8 (IL8), CXCL8 (gene 3576); test: BSK_hDFCGF_IL8: BioMAP Diversity Plus: hDFCGF Assay for Interleukin-8 (IL8) Biomarker Activity (AID 2283058); details: primary human foreskin fibroblasts; actives raise or lower the signal
How it was run: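 IL-8 levels from compound-treated primary human fibroblasts were read by ELISA at 24 h, with DMSO serving as baseline for bidirectional fitting.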

[16] = BSK_hDFCGF_Proliferation: Cell Proliferation Assessment in the BioMAP Diversity Plus: hDFCGF Assay (AID 2283059); details: primary human foreskin fibroblasts;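 further: curves fitted for both rise and fall of signal versus DMSO baseline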
How it was run: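 Total protein read at 560 nm after 0.1% SRB staining of TCA-fixed human skin fibroblasts, […]. Activity is fitted in both directions relative to DMSO as baseline.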

[17] = read-out: Macrophage colony-stimulating factor (MCSF), CSF1 (gene 1435); test: BSK_hDFCGF_MCSF: BioMAP Diversity Plus: hDFCGF Assay for Macrophage colony-stimulating factor (MCSF) Biomarker Activity (AID 2283060); details: primary human foreskin fibroblasts; actives raise or lower the signal
How it was run: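 M-CSF levels, determined by ELISA, are taken at 24 h after dosing human skin fibroblasts. Responses in either direction are fitted with DMSO serving as the baseline.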

[18] = BSK_hDFCGF_SRB: Viability Assessment in the BioMAP Diversity Plus: hDFCGF Assay (AID 2283061); details: primary human foreskin fibroblasts;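 further: cells exposed to compound for 24 h before the read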
How it was run: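 Cells were dosed with test chemical, cultured 24 h, fixed with 10% TCA, then stained with 0.1% SRB and read at 560 nm. The fibroblasts were human foreskin primary cells, and DMSO served as baseline.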

[19] = read-out: TIMP metallopeptidase inhibitor 1 (TIMP1), TIMP1 (gene 7076); test: BSK_hDFCGF_TIMP1: BioMAP Diversity Plus: hDFCGF Assay for TIMP metallopeptidase inhibitor 1 (TIMP1) Biomarker Activity (AID 2283062); details: primary human foreskin fibroblasts; actives raise or lower the signal
How it was run: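 Fibroblasts from human foreskin are treated with test chemical and harvested at 24 h. TIMP-1 is quantified by ELISA, and gain or loss of signal is scored against DMSO.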

[20] = read-out: Monokine induced gamma interferon (MIG), CXCL9 (gene 4283); test: BSK_hDFCGF_MIG: BioMAP Diversity Plus: hDFCGF Assay for Monokine induced gamma interferon (MIG) Biomarker Activity (AID 2283063); details: primary human foreskin fibroblasts; actives raise or lower the signal
How it was run: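 MIG signal, determined by ELISA, reflects 24 h chemical exposure of human skin primary fibroblasts. DMSO serves as negative control and baseline.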

## CCCCC/C=C\C/C=C\CCCCCCCC(=O)OC
[1]
  AC50: 20 µM (active)
[2]
  AC50: 28.7 µM (active)
[3]
  AC50: 33.7 µM (active)
[4]
  AC50: 14.4 µM (active)
[5]
  AC50: 31.1 µM (active)
[6]
  outcome: inactive
[7]
  AC50: 31.7 µM (active)
[8]
  outcome: inactive
[9]
  AC50: 11.4 µM (active)
[10]
  AC50: 33.5 µM (active)
[11]
  AC50: 28.7 µM (active)
[12]
  AC50: 21.6 µM (active)
[13]
  AC50: 27.8 µM (active)
[14]
  outcome: inactive
[15]
  outcome: inactive
[16]
  AC50: 5.85 µM (active)
[17]
  AC50: 26.5 µM (active)
[18]
  AC50: 31.5 µM (active)
[19]
  AC50: 29.3 µM (active)
[20]
  AC50: 35.3 µM (active)

## CCCCCCCCc1ccc(Nc2ccc(CCCCCCCC)cc2)cc1
[1]
  outcome: inactive
[2]
  outcome: inactive
[3]
  outcome: inactive
[4]
  AC50: 14.9 µM (active)
[5]
  outcome: inactive
[6]
  outcome: inactive
[7]
  outcome: inactive
[8]
  outcome: inactive
[9]
  outcome: inactive
[10]
  outcome: inactive
[11]
  outcome: inactive
[12]
  outcome: inactive
[13]
  outcome: inactive
[14]
  outcome: inactive
[15]
  outcome: inactive
[16]
  outcome: inactive
[17]
  outcome: inactive
[18]
  outcome: inactive
[19]
  outcome: inactive
[20]
  outcome: inactive

## O=C1CCCN1CCO
[1]
  outcome: inactive
[2]
  outcome: inactive
[3]
  outcome: inactive
[4]
  outcome: inactive
[5]
  outcome: inactive
[6]
  outcome: inactive
[7]
  outcome: inactive
[8]
  outcome: inactive
[9]
  outcome: inactive
[10]
  outcome: inactive
[11]
  outcome: inactive
[12]
  outcome: inactive
[13]
  outcome: inactive
[14]
  outcome: inactive
[15]
  outcome: inactive
[16]
  outcome: inactive
[17]
  outcome: inactive
[18]
  outcome: inactive
[19]
  outcome: inactive
[20]
  outcome: inactive

## CC1OC1C1CCC2(C)OC2C1 (configuration not stated)
[1]
  outcome: inactive
[2]
  outcome: inactive
[3]
  outcome: inactive
[4]
  outcome: inactive
[5]
  outcome: inactive
[6]
  outcome: inactive
[7]
  outcome: inactive
[8]
  outcome: inactive
[9]
  outcome: inactive
[10]
  outcome: inactive
[11]
  outcome: inactive
[12]
  outcome: inactive
[13]
  AC50: 11.4 µM (active)
[14]
  outcome: inactive
[15]
  outcome: inactive
[16]
  outcome: inactive
[17]
  outcome: inactive
[18]
  outcome: inactive
[19]
  outcome: inactive
[20]
  outcome: inactive

## CCCCCCCCCCCCCCCC[N+](C)(C)CC
[1]
  AC50: 1.93 µM (active)
[2]
  AC50: 2.94 µM (active)
[3]
  AC50: 3.54 µM (active)
[4]
  AC50: 1.61 µM (active)
[5]
  AC50: 6.02 µM (active)
[6]
  AC50: 2.61 µM (active)
[7]
  AC50: 1.88 µM (active)
[8]
  outcome: inactive
[9]
  AC50: 2.19 µM (active)
[10]
  AC50: 2.84 µM (active)
[11]
  AC50: 3.16 µM (active)
[12]
  AC50: 4.21 µM (active)
[13]
  AC50: 0.447 µM (active)
[14]
  outcome: inactive
[15]
  AC50: 12.4 µM (active)
[16]
  AC50: 0.484 µM (active)
[17]
  AC50: 1.49 µM (active)
[18]
  AC50: 1.28 µM (active)
[19]
  AC50: 1.89 µM (active)
[20]
  AC50: 3.45 µM (active)

## CCOc1nc(F)cc2nc(S(=O)(=O)Nc3c(Cl)cccc3C(=O)OC)nn12
[1]
  outcome: inactive
[2]
  outcome: inactive
[3]
  outcome: inactive
[4]
  outcome: inactive
[5]
  outcome: inactive
[6]
  outcome: inactive
[7]
  outcome: inactive
[8]
  outcome: inactive
[9]
  outcome: inactive
[10]
  outcome: inactive
[11]
  outcome: inactive
[12]
  outcome: inactive
[13]
  outcome: inactive
[14]
  outcome: inactive
[15]
  outcome: inactive
[16]
  outcome: inactive
[17]
  outcome: inactive
[18]
  outcome: inactive
[19]
  outcome: inactive
[20]
  outcome: inactive

## CO[Si](OC)(OC)c1ccccc1
[1]
  outcome: inactive
[2]
  outcome: inactive
[3]
  outcome: inactive
[4]
  outcome: inactive
[5]
  outcome: inactive
[6]
  outcome: inactive
[7]
  outcome: inactive
[8]
  outcome: inactive
[9]
  outcome: inactive
[10]
  outcome: inactive
[11]
  outcome: inactive
[12]
  outcome: inactive
[13]
  outcome: inactive
[14]
  outcome: inactive
[15]
  outcome: inactive
[16]
  outcome: inactive
[17]
  outcome: inactive
[18]
  outcome: inactive
[19]
  outcome: inactive
[20]
  outcome: inactive

## C=C[Si](OC(C)=O)(OC(C)=O)OC(C)=O
[1]
  outcome: inactive
[2]
  AC50: 1.25 µM (active)
  outcome: inactive
[3]
  outcome: inactive
[4]
  outcome: inactive
[5]
  outcome: inactive
[6]
  outcome: inactive
[7]
  outcome: inactive
[8]
  outcome: inactive
[9]
  outcome: inactive
[10]
  outcome: inactive
[11]
  outcome: inactive
[12]
  outcome: inactive
[13]
  AC50: 3.16 µM (active)
  outcome: inactive
[14]
  outcome: inactive
[15]
  outcome: inactive
[16]
  AC50: 32.4 µM (active) and 20 µM (active)
[17]
  outcome: inactive
[18]
  outcome: inactive
[19]
  outcome: inactive
[20]
  outcome: inactive

## c1ccc2c(c1)ccc1ncccc12
[1]
  outcome: inactive
[2]
  outcome: inactive
[3]
  outcome: inactive
[4]
  outcome: inactive
[5]
  outcome: inactive
[6]
  outcome: inactive
[7]
  outcome: inactive
[8]
  outcome: inactive
[9]
  outcome: inactive
[10]
  outcome: inactive
[11]
  outcome: inactive
[12]
  outcome: inactive
[13]
  outcome: inactive
[14]
  outcome: inactive
[15]
  outcome: inactive
[16]
  AC50: 20 µM (active)
[17]
  outcome: inactive
[18]
  outcome: inactive
[19]
  outcome: inactive
[20]
  outcome: inactive
